# Assay results as given in the supplement of paper PMC9694430.
# Several values for one entry are separate records, joined by “and”; a condition that tells them apart may be missing. Identical values can stand only once. Counter-ions that a name gives are not always drawn.
# Legend:
# Test in all cases: thermal shift delta Tm vs DMSO control; higher = stronger stabilization (binding)
# Details in all cases: 12.5 µM; protein concentration 2 µM
# LOC_OS01G01410-cb001 = tested on: LOC_OS01G01410-cb001
# Outline: (§1)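 The melting temperature shift given here is a triplicate mean, measured against protein that received only DMSO. Melting temperatures came from Boltzmann fits of differential scanning fluorimetry data on E. coli-expressed, purified rice kinase domain constructs. Each 19.5 μl well contained 2 μM kinase, 100 mM potassium phosphate pH 7.5, 150 mM NaCl, 10% glycerol, 5 × SYPRO Orange and compound in DMSO. Plates were scanned from 25°C to 95°C at 0.05°C/s.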
# LOC_OS01G02750-cb003 = tested on: LOC_OS01G02750-cb003
# Outline: as §1
# LOC_OS01G10900-cb004 = tested on: LOC_OS01G10900-cb004
# Outline: as §1
# LOC_OS01G13800-cb001 = tested on: LOC_OS01G13800-cb001
# Outline: as §1
# LOC_OS01G14860-cb001 = tested on: LOC_OS01G14860-cb001
# Outline: as §1
# LOC_OS01G21960-cb002 = tested on: LOC_OS01G21960-cb002
# Outline: as §1
# LOC_OS01G39600-cb002 = tested on: LOC_OS01G39600-cb002
# Outline: as §1
# LOC_OS01G48390-cb002 = tested on: LOC_OS01G48390-cb002
# Outline: as §1
# LOC_OS01G51400-cb002 = tested on: LOC_OS01G51400-cb002
# Outline: as §1
# LOC_OS01G52050-cb004 = tested on: T1, LOC_OS01G52050-cb004
# T1 sequence (whole entry): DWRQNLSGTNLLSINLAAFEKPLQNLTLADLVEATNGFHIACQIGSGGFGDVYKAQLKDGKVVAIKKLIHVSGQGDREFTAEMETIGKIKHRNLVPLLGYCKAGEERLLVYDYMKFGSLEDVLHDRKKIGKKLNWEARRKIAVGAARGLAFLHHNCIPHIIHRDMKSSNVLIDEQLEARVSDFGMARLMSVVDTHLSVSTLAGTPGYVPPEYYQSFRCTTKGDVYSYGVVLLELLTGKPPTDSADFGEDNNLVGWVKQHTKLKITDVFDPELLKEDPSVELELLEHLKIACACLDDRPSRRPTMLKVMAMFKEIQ
# Outline: as §1
# LOC_OS01G57100-cb003 = tested on: LOC_OS01G57100-cb003
# Outline: as §1
# LOC_OS01G60330-cb001 = tested on: LOC_OS01G60330-cb001
# Outline: as §1
# LOC_OS01G60700-cb002 = tested on: LOC_OS01G60700-cb002
# Outline: as §1
# LOC_OS01G63280-cb003 = tested on: LOC_OS01G63280-cb003
# Outline: as §1
# LOC_OS01G67340-cb003 = tested on: LOC_OS01G67340-cb003
# Outline: as §1
# LOC_OS01G70970-cb002 = tested on: LOC_OS01G70970-cb002
# Outline: as §1
# LOC_OS02G07810-cb001 = tested on: LOC_OS02G07810-cb001
# Outline: as §1
# LOC_OS02G08530-cb003 = tested on: LOC_OS02G08530-cb003
# Outline: as §1
# LOC_OS02G14120-cb001 = tested on: LOC_OS02G14120-cb001
# Outline: as §1
# LOC_OS02G17970-cb001 = tested on: LOC_OS02G17970-cb001
# Outline: as §1
SMILES,thermal shift delta Tm (LOC_OS01G01410-cb001),thermal shift delta Tm (LOC_OS01G02750-cb003),thermal shift delta Tm (LOC_OS01G10900-cb004),thermal shift delta Tm (LOC_OS01G13800-cb001),thermal shift delta Tm (LOC_OS01G14860-cb001),thermal shift delta Tm (LOC_OS01G21960-cb002),thermal shift delta Tm (LOC_OS01G39600-cb002),thermal shift delta Tm (LOC_OS01G48390-cb002),thermal shift delta Tm (LOC_OS01G51400-cb002),thermal shift delta Tm (LOC_OS01G52050-cb004),thermal shift delta Tm (LOC_OS01G57100-cb003),thermal shift delta Tm (LOC_OS01G60330-cb001),thermal shift delta Tm (LOC_OS01G60700-cb002),thermal shift delta Tm (LOC_OS01G63280-cb003),thermal shift delta Tm (LOC_OS01G67340-cb003),thermal shift delta Tm (LOC_OS01G70970-cb002),thermal shift delta Tm (LOC_OS02G07810-cb001),thermal shift delta Tm (LOC_OS02G08530-cb003),thermal shift delta Tm (LOC_OS02G14120-cb001),thermal shift delta Tm (LOC_OS02G17970-cb001)
Cc1c(NC(=O)OC[C@@H]2COCCN2)cn2ncnc(Nc3ccc4c(cnn4Cc4cccc(F)c4)c3)c12,0.88 °C,-0.18 °C,0.06 °C,0.7 °C,0.19 °C,0.52 °C,0.91 °C,0.07 °C,0.14 °C,0.23 °C,0.24 °C,1.47 °C,1.55 °C,0.59 °C,-0.1 °C,0.39 °C,0.88 °C,0.86 °C,0.51 °C,0.42 °C
COc1ccc(S(=O)(=O)N(CCO)c2ccccc2CN(C)C/C=C/c2ccc(Cl)cc2)cc1 [KN-93 Phosphate],0.65 °C,0.92 °C,0.7 °C,-0.08 °C,0.51 °C,0.96 °C,-0.38 °C,0.66 °C,0.28 °C,0.47 °C,2.05 °C,2.19 °C,0.56 °C,0.11 °C,0.92 °C,0.38 °C,0.44 °C,0.66 °C,0.97 °C,0.03 °C
CCn1c(=O)c(-c2cc[nH]n2)cc2c(C)nc(N)nc21,0.43 °C,1.06 °C,0.44 °C,0.27 °C,0.44 °C,0.65 °C,0.24 °C,0.13 °C,-0.16 °C,0.21 °C,-0.09 °C,0.91 °C,0.72 °C,0.14 °C,0.34 °C,0.36 °C,0 °C,0.79 °C,0.62 °C,0.52 °C
Nc1ncccc1-c1nc2ccc(-c3ccccc3)nc2n1-c1ccc(C2(N)CCC2)cc1 [Miransertib (ARQ 092) HCl],0.37 °C,2.32 °C,0.6 °C,-0.45 °C,0.59 °C,0.09 °C,0.14 °C,0.09 °C,0.08 °C,0.78 °C,-0.19 °C,0.58 °C,-0.42 °C,-0.11 °C,0.08 °C,0.38 °C,-1.04 °C,0.49 °C,1.05 °C,-0.46 °C
Cc1cnc(NC(=O)Nc2cc(Br)c(C)cc2OC[C@@H]2CNCCO2)cn1,0.41 °C,0.39 °C,0.37 °C,-0.12 °C,0.81 °C,0.58 °C,0.24 °C,1.82 °C,0.02 °C,2.33 °C,0.95 °C,0.18 °C,0.72 °C,0.14 °C,0.03 °C,0.38 °C,0.19 °C,2.28 °C,0.85 °C,0.19 °C
"O=C(c1ccc(F)c(F)c1Nc1ccc(I)cc1F)N1CC(O)([C@@H]2CCCCN2)C1 [Cobimetinib (GDC-0973, RG7420)]",0.62 °C,1.67 °C,0.3 °C,0.01 °C,0.39 °C,0.36 °C,-0.03 °C,0.12 °C,0.29 °C,0.44 °C,2.49 °C,0.82 °C,1.16 °C,0.52 °C,0.36 °C,0.54 °C,0.48 °C,1.02 °C,1.18 °C,0.97 °C
Cc1cccc(CC(=O)N2CCc3c2ccc(-c2cn(C)c4ncnc(N)c24)c3F)n1,1.17 °C,6.31 °C,2.32 °C,-0.12 °C,0.28 °C,0.3 °C,0.17 °C,-0.13 °C,0.48 °C,1.35 °C,1.41 °C,0.28 °C,1.1 °C,5.6 °C,3.56 °C,0.24 °C,0.39 °C,0.71 °C,1.09 °C,1.12 °C
C[C@@H](N)[C@H]1CC[C@H](C(=O)Nc2ccncc2)CC1,1.02 °C,0.15 °C,0.1 °C,0.65 °C,0.11 °C,0.84 °C,0.45 °C,0.65 °C,0.29 °C,-0.08 °C,0.49 °C,1.12 °C,1.12 °C,0.48 °C,0.04 °C,0.52 °C,0.9 °C,0.85 °C,0.71 °C,0.32 °C
C[C@@H]1CCN(C(=O)CC#N)C[C@@H]1N(C)c1ncnc2[nH]ccc12,0.9 °C and -0.07 °C,0.59 °C and 1.29 °C,1.82 °C and 1.15 °C,-0.91 °C and -0.21 °C,0.33 °C and 0.19 °C,0.43 °C and 0.81 °C,1.17 °C and 1.71 °C,1.08 °C and 0.82 °C,0.59 °C and 0.38 °C,0.05 °C and 0.04 °C,1.55 °C and 1.07 °C,0.87 °C and 1.25 °C,0.98 °C and 1.64 °C,0.28 °C and 0.78 °C,0.15 °C and 0.3 °C,0.37 °C and 0.59 °C,0.22 °C and 0.98 °C,0.94 °C and 0.96 °C,0.97 °C and 0.47 °C,0 °C and 1.09 °C
O=c1cc(-c2cccc3c2Sc2ccccc2S3)oc(N2CCOCC2)c1,0.6 °C,-5.37 °C,1.94 °C,0.13 °C,2.44 °C,0.44 °C,0.29 °C,2.17 °C,-0.12 °C,-0.44 °C,0.21 °C,1.07 °C,0.76 °C,0.32 °C,-0.52 °C,-0.34 °C,0.78 °C,0.47 °C,0.45 °C,0.59 °C
CS(=O)(=O)N1CCc2c(-c3cnc(N)nc3)nc(N3CCOCC3)nc21,0.53 °C,3.27 °C,-0.12 °C,0.32 °C,0.7 °C,0.72 °C,-0.17 °C,0.96 °C,0.18 °C,0.32 °C,1.64 °C,1.56 °C,0.95 °C,0.4 °C,1.13 °C,0.73 °C,1.06 °C,1.51 °C,1.15 °C,0.81 °C
CCc1cccc(CC)c1NC(=O)N1Cc2[nH]nc(NC(=O)c3ccc(N4CCN(C)CC4)cc3)c2C1,0.31 °C,0.54 °C,0.87 °C,-0.49 °C,0.31 °C,0.34 °C,2.21 °C,0.01 °C,0 °C,0.17 °C,0.59 °C,0.73 °C,0.44 °C,0.43 °C,-0.29 °C,0.21 °C,0.66 °C,0.96 °C,4.48 °C,0.32 °C
